Source: PubChem
Compounds with a hit are over-represented: about 17% of the library has one in this group of screens.
ClpP mod: qHTS Assay for Activators of ClpP; ATP-dependent Clp protease proteolytic subunit (Bacillus subtilis (strain 168)), P80244; purified B. subtilis ClpP, FRET peptide cleavage, 20 min; Potency, µM (titrated, usually from 57.5 µM), without a hit: at the highest dose activity change, negative = active; 340,000 tested, 1.9% active; AID 651965, 2013; active = well fitted falling curve with a large enough effect; inconclusive = small, poorly fitted or top-dose-only effect; inactive = no such curve, though single readings can be large or run the other way; note: the source files actives as falling curves though it sought activators and does not explain the sign; nearly all actives have a fitted effect of over 65% in size
Target sequence (P80244 whole entry, looked up): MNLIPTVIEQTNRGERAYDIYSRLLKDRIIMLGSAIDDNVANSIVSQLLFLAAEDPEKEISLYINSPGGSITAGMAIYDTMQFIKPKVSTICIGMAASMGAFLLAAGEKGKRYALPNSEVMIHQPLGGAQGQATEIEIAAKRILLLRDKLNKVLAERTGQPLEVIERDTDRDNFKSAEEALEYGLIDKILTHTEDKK
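ClpP 10 microg/mL final, pH 8 Tris/KCl buffer with BSA, glycerol, Tween-20; compound pinned in; FRET-FV substrate; RT 20 min; Ex320/Em430; ΔFRET vs ADEP 5.8 microM, DMSO, no enzyme.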
DT40 TDP1 CPT: DT40-hTDP1 cell growth loss with CPT; 420,000 tested, 12% active; Potency, µM (doses to about 46.2 µM), inactives show at the highest dose activity change, negative = growth inhibition, most hits filed as inhibitors; AID 686979; chicken DT40 Tdp1-/-;hTDP1 cells + 20 nM CPT, ATP luminescence, 48 h; note: % is set by controls: 0 for no effect and ±100 for the full control effect; nearly all actives have a fitted effect of over 55% in size
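Chicken DT40 Tdp1-/- cells complemented with human TDP1, 400 cells/well, exposed to compounds plus 20 nM camptothecin for at least 48 h at 37 C; viability read as ATP content by CellTiter-Glo luminescence.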
TDP1 block: blocks human tyrosyl-DNA phosphodiesterase 1; recombinant TDP1, AlphaScreen DNA substrate cleavage; Q9NUW8; Potency, µM (series often up to 130 µM), for the others: at the highest dose activity change, negative = inhibition, actives largely listed as inhibitors; 350,000 tested, 0.28% active; note: % is set by controls: 0 for no effect and ±100 for the full control effect; nearly all actives have a fitted effect of over 40% in size
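Recombinant human Tdp1 (E. coli-expressed, 1 nM final) preincubated with compounds 15 min at room temperature, then 5'-biotin/3'-phosphotyrosine-FITC DNA substrate (15 nM final) added for 5 min. AlphaScreen beads (10 ug/ml final) added 10 min; cleavage lowers signal.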
TDP1 cell noCPT: qHTS for Inhibitors of human tyrosyl-DNA phosphodiesterase 1 (TDP1): qHTS in cells in absence of CPT; Potency, µM (top dose mostly 46.2 µM), inactives show at the highest dose activity change, negative = growth inhibition, usual class: inhibitors; AID 686978, 2013; DT40 Tdp1-/- hTDP1 cells, no CPT, ATP luminescence, 48 h; 420,000 tested, 15% active; note: % is set by controls: 0 for no effect and ±100 for the full control effect; nearly all actives have a fitted effect of over 55% in size
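A cellular qHTS used chicken DT40 cells lacking endogenous Tdp1 but carrying stably transfected human TDP1. Compounds were applied without camptothecin, and cell growth kinetics were judged by ATP-dependent luminescence after ≥48 hr.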
Starred values were filed as active, the others as inactive. Unless noted, calls come from the whole dose curve; as a rule, active = well fitted curve in the direction sought with a large enough effect; inconclusive = small, poorly fitted or top-dose-only effect, or another doubt; inactive = no such curve, though single readings can be large; an effect the other way counts as inactive or inconclusive. Potency is the fitted concentration of half-maximal effect.

`COCCCNC(=S)N1CCN(C(c2ccccc2)c2ccccc2)CC1` gave ClpP mod 2%, DT40 TDP1 CPT -33%, TDP1 block 3% and TDP1 cell noCPT inconclusive.
Screening COc1ccc(NC(=O)COc2ccc(/C=N/NC(=O)c3cccnc3)cc2OC)cc1 returned ClpP mod inconclusive, DT40 TDP1 CPT 18µM*, TDP1 block 3% and TDP1 cell noCPT 23µM*.
O=S(=O)(c1ccc(Cl)c(Cl)c1)c1snnc1-c1ccccc1 was read as ClpP mod 1%, DT40 TDP1 CPT 2.6µM*, TDP1 block 2% and TDP1 cell noCPT 3.3µM*.
For COc1ccccc1Oc1ccnc2cc(Cl)ccc12 the results were DT40 TDP1 CPT inconclusive, TDP1 block 9% and TDP1 cell noCPT inconclusive.
For COc1ccc2c(c1)c1c(c(=O)n(-c3ccc(OC)c(OC)c3)c(=O)n1Cc1ccc(F)cc1)n2C the results were ClpP mod inconclusive, DT40 TDP1 CPT -3%, TDP1 block 8% and TDP1 cell noCPT -19%.
Cc1cccc(C)c1-n1nnnc1C(c1ccnc2ccccc12)N1CCCN(C(=O)OC(C)(C)C)CC1 (centres undefined) was read as ClpP mod 1%, DT40 TDP1 CPT inconclusive and TDP1 cell noCPT 18µM*.
`O=C(CN1C(=O)CSc2ccc(S(=O)(=O)N3CCCCCC3)cc21)NCCc1ccccc1` gave DT40 TDP1 CPT inconclusive and TDP1 cell noCPT 23µM*.
Screening COc1ccccc1-c1sc2ccccc2c1-c1ccc(O)cc1 returned ClpP mod 20µM*, DT40 TDP1 CPT inconclusive, TDP1 block 2% and TDP1 cell noCPT inconclusive.
`O=C(OCc1ccccc1)c1c(-c2ccccc2)oc2c1C(OCCO)CCC2` (centres undefined) gave ClpP mod 5%, DT40 TDP1 CPT inconclusive and TDP1 cell noCPT 16µM*.
`CN1/C(=C\C=C2/SC(=S)N(CC(=O)O)C2=O)C(C)(C)c2ccccc21` gave DT40 TDP1 CPT -30%, TDP1 block 5% and TDP1 cell noCPT inconclusive.
Screening COc1cccc2sc(Nc3nc(-c4cc5ccccc5oc4=O)cs3)nc12 returned ClpP mod 1%, DT40 TDP1 CPT 4.6µM*, TDP1 block -1% and TDP1 cell noCPT 4.6µM*.
Screening CCN(CC)S(=O)(=O)c1ccc(NC(=O)[C@H](CCSC)N2Cc3ccccc3C2=O)cc1 returned ClpP mod -28%, DT40 TDP1 CPT inconclusive, TDP1 block 9% and TDP1 cell noCPT 23µM*.
Screening CC(=O)OCC1OC(n2cc(F)c(=O)[nH]c2=O)C(OC(C)=O)C1OC(C)=O (centres undefined) returned ClpP mod -2%, DT40 TDP1 CPT 8.2µM* and TDP1 cell noCPT 5.2µM*.
Screening CC(C)N1CC2(CC(c3ccc(Cl)cc3Cl)=NO2)CN1C(=O)c1ccc(C(C)(C)C)cc1 (centres undefined) returned ClpP mod -2%, DT40 TDP1 CPT 15µM* and TDP1 cell noCPT 12µM*.
CCOC(=O)c1ccc(NC(=O)c2c(NCc3cccc(OC)c3OC)sc3c2CCC3)cc1 was read as ClpP mod 0%, DT40 TDP1 CPT 15µM*, TDP1 block 0% and TDP1 cell noCPT 21µM*.
For CSc1ccccc1-c1nnc(-c2ccccc2)o1 the results were ClpP mod inconclusive, DT40 TDP1 CPT -14%, TDP1 block -3% and TDP1 cell noCPT -16%.
CCCCN1C[C@H](COC(=O)CCC)Oc2cccc(F)c2S1(=O)=O was read as ClpP mod 0%, DT40 TDP1 CPT -14% and TDP1 cell noCPT -3%.
Screening Cc1[nH]n(-c2ccccc2)c(=O)c1C=Nc1cccc2cccnc12 returned ClpP mod -9%, DT40 TDP1 CPT 0.65µM*, TDP1 block 5% and TDP1 cell noCPT 0.92µM*.
